Values joined by “and” are separate entries in the source; they are usually repeats but may differ in a detail not shown here. Equal values may be shown once. Inconclusive results are not listed. Where a structure was tested more than once in an assay, its records may differ in their call. Active and inactive are the calls of the source. How the source made its calls, unless noted: active means hit-call score of the fitted dose curve at least 0.9, where 1 is the maximum; inactive means score below 0.9.
Columns and labels:
[1] = ATG_PBREM_CIS: Attagene CIS-FACTORIAL HepG2 Assay for human Phenobarbital-responsive Enhancer Module (PBREM) (AID 2282955); conditions: HepG2 PBREM cis-reporter, Attagene multiplexed transcription; actives raise or lower the signal
Outline: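 Reporter mRNA read by RT-PCR, 6-FAM primer extension, HpaI digestion and capillary electrophoresis. Transfected HepG2 cells, 24 h compound exposure. Gain or loss of signal fitted bidirectionally relative to DMSO baseline.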

[2] = target: Paired box protein Pax-6 (Homo sapiens) (UniProt P26367); assay: ATG_Pax6_CIS: Attagene CIS-FACTORIAL HepG2 Assay for human Paired Box 6 (PAX6) (AID 2282956); conditions: HepG2 CIS-FACTORIAL PAX6 reporter transcription, RNA readout; actives raise or lower the signal
Outline: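 DMSO-referenced bidirectional fits of reporter mRNA fluorescence; HepG2 with transient cis-promoter MRTUs, 24 h post-dose, RT-PCR plus capillary electrophoresis detection.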

[3] = ATG_PXRE_CIS: Attagene CIS-FACTORIAL HepG2 Assay for human Pregnane X Receptor Element (PXRE) (AID 2282957); conditions: HepG2 Attagene CIS-FACTORIAL PXRE reporter, mRNA; actives raise or lower the signal
Outline: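 Fluorescent capillary electrophoresis of amplified reporter cDNA gave the signal, collected 24 h after dosing HepG2 cells that held transfected cis-element reporter constructs.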

[4] = ATG_PPRE_CIS: Attagene CIS-FACTORIAL HepG2 Assay for human Peroxisome Proliferator-activated Response Element (PPRE) (AID 2282958); conditions: HepG2 PPRE cis-element reporter, Attagene transcription factor profiling; actives raise or lower the signal
Outline: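 Read-out: fluorescent reporter mRNA fragments resolved by capillary electrophoresis after RT-PCR. HepG2 cells carried transiently transfected PPRE-driven cis reporter constructs and were dosed for 24 h; gain or loss of signal fitted relative to DMSO.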

[5] = ATG_RORE_CIS: Attagene CIS-FACTORIAL HepG2 Assay for human RAR-related Orphan Receptor Element (RORE) (AID 2282959); conditions: HepG2 Attagene cis-factorial RORE reporter, mRNA; actives raise or lower the signal
Outline: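 Readout: fluorescent reporter mRNA by RT-PCR plus capillary electrophoresis, 24 h after dosing transfected HepG2 cells. Endogenous transcription factor activity on a cis promoter element is measured. Gain or loss of signal fitted against DMSO.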

[6] = ATG_Sox_CIS: Attagene CIS-FACTORIAL HepG2 Assay for human SRY-box transcription factor (SOX) (AID 2282960); conditions: HepG2 Attagene cis-factorial SOX reporter, mRNA; actives raise or lower the signal
Outline: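 Read-out: fluorescent RT-PCR products of SOX1-linked reporter transcripts resolved by capillary electrophoresis, fitted bidirectionally against DMSO. Transiently transfected HepG2 cells, 24 h after chemical exposure, endogenous transcription factor activity.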

[7] = target: Transcription factor Sp1 (Homo sapiens) (UniProt P08047); assay: ATG_Sp1_CIS: Attagene CIS-FACTORIAL HepG2 Assay for human Specificity Protein 1 (Sp1) (AID 2282961); conditions: HepG2 Sp1 cis-reporter transcription, actives raise or lower the signal
Outline: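 Read-out: fluorescence of 6-FAM-labeled, HpaI-digested RT-PCR products separated by capillary electrophoresis. HepG2 cells carried transfected cis-element reporter units and were exposed to chemicals for 24 h; gain or loss of signal fitted relative to DMSO.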

[8] = ATG_SREBP_CIS: Attagene CIS-FACTORIAL HepG2 Assay for human Sterol Regulatory Element Binding (SREBP) (AID 2282962); conditions: HepG2 Attagene cis-factorial SREBP reporter, mRNA; actives raise or lower the signal
Outline: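 In this cis-format assay, HepG2 liver cells express reporters controlled by promoter elements responsive to native transcription factors. Exposure lasts 24 h; reporter mRNA fluorescence from capillary electrophoresis gives the signal, fitted bidirectionally against DMSO.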

[9] = target: Signal transducer and activator of transcription 3 (Homo sapiens) (UniProt P40763); assay: ATG_STAT3_CIS: Attagene CIS-FACTORIAL HepG2 Assay for human Signal Transducer and Activator of Transcription 3 (STAT3) (AID 2282963); conditions: HepG2, Attagene cis-factorial STAT3 reporter transcription; actives raise or lower the signal
Outline: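 Cis-factorial format: endogenous transcription factors in HepG2 drive transfected reporter units. After 24 h treatment, reporter RNA was reverse-transcribed, amplified, FAM-labelled and HpaI-digested before CE analysis; activity scored in both directions against DMSO.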

[10] = ATG_TA_CIS: Attagene CIS-FACTORIAL HepG2 Assay for human TA Basal Promoter (AID 2282964); conditions: HepG2 Attagene CIS-factorial TA basal promoter reporter; actives raise or lower the signal
Outline: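 Background-control readout: TA basal promoter reporter mRNA, fitted in both directions relative to DMSO. Measured by RT-PCR and capillary electrophoresis 24 hours after treating HepG2 human liver cells transiently carrying multiplexed cis-regulated reporter constructs.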

[11] = ATG_TCF_b_cat_CIS: Attagene CIS-FACTORIAL HepG2 Assay for human T-Cell-Factor with beta-catenin (TCF/b-cat) (AID 2282965); conditions: HepG2 TCF/beta-catenin cis-reporter transcription, actives raise or lower the signal
Outline: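 Measured: reporter mRNA in HepG2 transiently transfected with cis-promoter reporter units, 24 h after chemical addition. Fitting was bidirectional, DMSO as negative control.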

[12] = ATG_TAL_CIS: Attagene CIS-FACTORIAL HepG2 Assay for human TAL Basal Promoter (AID 2282966); conditions: HepG2 Attagene cis-factorial TAL promoter reporter; actives raise or lower the signal;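 further: background control endpoint measuring basal TAL promoter reporter mRNA not a specific factor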
Outline: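 Transiently transfected HepG2 (cis-regulated reporter units), 24 h treatment, mRNA read by fluorescent CE after RT-PCR; bidirectional fit, DMSO baseline.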

[13] = ATG_TGFb_CIS: Attagene CIS-FACTORIAL HepG2 Assay for human Transforming Growth Factor (TGF) (AID 2282967); conditions: HepG2 Attagene CIS TGFb reporter, mRNA transcription; actives raise or lower the signal
Outline: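 Endogenous TGFB1-linked transcription factor activity read as reporter mRNA via RT-PCR and capillary electrophoresis, 24 h after dosing transiently transfected HepG2 cells. Gain or loss of signal fitted relative to DMSO.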

[14] = ATG_VDRE_CIS: Attagene CIS-FACTORIAL HepG2 Assay for human Vitamin D Receptor Element (VDRE) (AID 2282968); conditions: HepG2 VDRE cis-reporter transcription, actives raise or lower the signal
Outline: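 Measures endogenous factor activity through cis-element-driven reporter transcripts in transiently transfected HepG2. Cells are treated 24 h; reporter mRNA is quantified by RT-PCR and capillary electrophoresis; fitting is bidirectional.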

[15] = target: Nuclear receptor subfamily 1 group I member 3 (Homo sapiens) (UniProt Q14994); assay: ATG_CAR_TRANS: Attagene TRANS-FACTORIAL HepG2 Assay for human Constitutive Androstane Receptor (CAR) (AID 2282969; active means hit-call score of the fitted dose curve at least 0.9, where 1 is the maximum;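 further: activators raise reporter mRNA above DMSO so AC50 marks induction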); conditions: HepG2 Attagene TRANS-FACTORIAL CAR reporter
Outline: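 Signal is reporter mRNA induction relative to DMSO, measured 24 h after dosing by RT-PCR with fluorescent primer extension and capillary electrophoresis. Human HepG2 liver cells carried transiently transfected chimeric NR-Gal4/GAL4-UAS reporter constructs.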

[16] = target: Estrogen receptor (Homo sapiens) (UniProt P03372); assay: ATG_ERa_TRANS: Attagene TRANS-FACTORIAL HepG2 Assay for human Estrogen Receptor alpha (ERa) (AID 2282970; active means hit-call score of the fitted dose curve at least 0.9, where 1 is the maximum); conditions: HepG2 Attagene TRANS ERa GAL4 reporter, mRNA
Outline: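 One of 30 multiplexed endpoints from a HepG2 TRANS system, this one reports ERa-Gal4-driven reporter mRNA. Transcripts were quantified 24 hours post-dosing by fluorescent RT-PCR and capillary electrophoresis, with activity scored as induction over DMSO.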

[17] = target: Steroid hormone receptor ERR1 (Homo sapiens) (UniProt P11474); assay: ATG_ERRa_TRANS: Attagene TRANS-FACTORIAL HepG2 Assay for human Estrogen-Related Receptor alpha (ERRa) (AID 2282971; active means hit-call score of the fitted dose curve at least 0.9, where 1 is the maximum); conditions: HepG2 Attagene TRANS reporter, ERRa transactivation
Outline: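 HepG2 cells transiently transfected with multiplexed GAL4-UAS reporter units reading chimeric ERRa-Gal4 activity; 24 h compound exposure. Reporter mRNA measured by RT-PCR, 6-FAM labelling, HpaI digest and capillary electrophoresis; gain of signal fitted versus DMSO baseline.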

[18] = target: X-box-binding protein 1 (Homo sapiens) (UniProt P17861); assay: ATG_Xbp1_CIS: Attagene CIS-FACTORIAL HepG2 Assay for human X-box Binding Protein 1 (XBP1) (AID 2282972); conditions: HepG2 XBP1 cis-element reporter, Attagene multiplex; actives raise or lower the signal
Outline: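 Changes in reporter transcript abundance, read by RT-PCR and capillary electrophoresis, reflect endogenous transcription factor activity. Transfected HepG2 cells received compound for 24 hours; DMSO defined baseline for bidirectional analysis.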

[19] = ATG_M_19_TRANS: Attagene TRANS-FACTORIAL HepG2 Assay for M19 Transcription Factor (Internal Marker) (AID 2282974; active means hit-call score of the fitted dose curve at least 0.9, where 1 is the maximum); conditions: HepG2 Attagene TRANS-FACTORIAL M19 internal marker reporter
Outline: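 24 h chemical exposure of transiently transfected HepG2 (MRTU library). RNA → oligo(dT) RT → PCR → 6-FAM labelling → HpaI cut → CE fluorescence. Positive-direction fit vs DMSO baseline; background internal-marker readout.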

[20] = target: Androgen receptor (Homo sapiens) (UniProt P10275); assay: ATG_AR_TRANS: Attagene TRANS-FACTORIAL HepG2 Assay for human Androgen Receptor (AR) (AID 2282973; active means hit-call score of the fitted dose curve at least 0.9, where 1 is the maximum); conditions: HepG2 Attagene TRANS-FACTORIAL AR reporter transcription
Outline: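 HepG2 cells transiently transfected with multiplexed GAL4-UAS reporter units and chimeric NR-Gal4 fusion; 24 h compound exposure. Reporter mRNA measured by RT-PCR, 6-FAM labelling, HpaI digestion and capillary electrophoresis; gain-of-signal fitted relative to DMSO baseline.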

Measured: AC50

Signal transducer and activator of transcription 3 (Homo sapiens), sequence (P40763 whole entry, looked up): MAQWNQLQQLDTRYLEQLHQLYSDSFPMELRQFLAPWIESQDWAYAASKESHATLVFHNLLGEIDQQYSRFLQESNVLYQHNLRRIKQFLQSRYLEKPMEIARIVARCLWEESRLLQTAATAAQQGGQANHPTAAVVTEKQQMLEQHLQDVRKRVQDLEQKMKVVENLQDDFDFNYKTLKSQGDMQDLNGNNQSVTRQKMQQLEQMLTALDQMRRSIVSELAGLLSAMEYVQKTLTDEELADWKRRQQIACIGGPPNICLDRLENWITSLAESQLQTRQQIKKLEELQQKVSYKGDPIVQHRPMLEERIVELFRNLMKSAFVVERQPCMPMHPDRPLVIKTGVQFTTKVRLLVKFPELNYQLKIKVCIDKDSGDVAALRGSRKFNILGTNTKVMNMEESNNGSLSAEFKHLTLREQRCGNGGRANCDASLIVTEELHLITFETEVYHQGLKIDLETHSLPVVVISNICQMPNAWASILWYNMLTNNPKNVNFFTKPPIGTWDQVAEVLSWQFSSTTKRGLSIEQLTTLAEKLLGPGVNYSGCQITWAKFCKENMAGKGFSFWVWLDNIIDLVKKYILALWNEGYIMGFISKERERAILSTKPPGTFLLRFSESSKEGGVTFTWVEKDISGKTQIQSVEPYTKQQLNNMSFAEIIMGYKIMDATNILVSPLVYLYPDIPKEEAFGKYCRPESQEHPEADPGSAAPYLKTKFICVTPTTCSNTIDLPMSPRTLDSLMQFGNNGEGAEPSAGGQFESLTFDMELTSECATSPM
Estrogen receptor (Homo sapiens), sequence (P03372 whole entry, looked up, the tested form may be a part): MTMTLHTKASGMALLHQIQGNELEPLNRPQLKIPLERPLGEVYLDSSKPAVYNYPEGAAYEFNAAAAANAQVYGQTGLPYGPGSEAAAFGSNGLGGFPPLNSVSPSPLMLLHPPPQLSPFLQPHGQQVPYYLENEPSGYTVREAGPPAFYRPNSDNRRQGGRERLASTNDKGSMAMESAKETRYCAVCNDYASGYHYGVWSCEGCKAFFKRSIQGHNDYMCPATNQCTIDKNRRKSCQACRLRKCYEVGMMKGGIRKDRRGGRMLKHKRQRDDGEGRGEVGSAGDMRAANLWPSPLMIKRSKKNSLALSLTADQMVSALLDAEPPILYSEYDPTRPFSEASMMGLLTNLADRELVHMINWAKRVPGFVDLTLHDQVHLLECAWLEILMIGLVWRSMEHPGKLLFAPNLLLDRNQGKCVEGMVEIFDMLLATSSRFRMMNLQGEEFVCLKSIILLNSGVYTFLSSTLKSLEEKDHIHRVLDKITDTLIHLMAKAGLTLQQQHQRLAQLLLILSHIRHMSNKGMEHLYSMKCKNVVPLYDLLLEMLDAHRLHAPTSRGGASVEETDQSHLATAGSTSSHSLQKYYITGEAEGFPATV
Transcription factor Sp1 (Homo sapiens), sequence (P08047 whole entry, looked up): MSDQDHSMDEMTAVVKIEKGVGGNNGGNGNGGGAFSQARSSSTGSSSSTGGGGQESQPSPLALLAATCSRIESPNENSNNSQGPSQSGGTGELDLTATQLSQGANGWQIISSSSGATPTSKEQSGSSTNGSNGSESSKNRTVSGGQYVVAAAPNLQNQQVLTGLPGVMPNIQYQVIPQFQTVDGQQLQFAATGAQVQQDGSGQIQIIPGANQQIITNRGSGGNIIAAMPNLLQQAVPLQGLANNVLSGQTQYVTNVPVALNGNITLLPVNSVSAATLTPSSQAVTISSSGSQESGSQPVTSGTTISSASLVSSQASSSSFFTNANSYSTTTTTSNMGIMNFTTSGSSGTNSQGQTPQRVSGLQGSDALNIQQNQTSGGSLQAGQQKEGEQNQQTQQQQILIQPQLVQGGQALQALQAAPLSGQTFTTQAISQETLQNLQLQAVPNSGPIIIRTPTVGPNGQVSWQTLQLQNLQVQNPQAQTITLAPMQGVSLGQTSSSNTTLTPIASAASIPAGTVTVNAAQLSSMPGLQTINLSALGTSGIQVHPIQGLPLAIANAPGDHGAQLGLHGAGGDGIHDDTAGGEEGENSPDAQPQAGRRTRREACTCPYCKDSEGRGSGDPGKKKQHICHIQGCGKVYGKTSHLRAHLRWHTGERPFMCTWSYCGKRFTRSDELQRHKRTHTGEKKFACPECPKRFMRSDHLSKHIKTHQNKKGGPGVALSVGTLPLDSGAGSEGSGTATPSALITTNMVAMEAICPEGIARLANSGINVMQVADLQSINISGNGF
Paired box protein Pax-6 (Homo sapiens), sequence (P26367 whole entry, looked up): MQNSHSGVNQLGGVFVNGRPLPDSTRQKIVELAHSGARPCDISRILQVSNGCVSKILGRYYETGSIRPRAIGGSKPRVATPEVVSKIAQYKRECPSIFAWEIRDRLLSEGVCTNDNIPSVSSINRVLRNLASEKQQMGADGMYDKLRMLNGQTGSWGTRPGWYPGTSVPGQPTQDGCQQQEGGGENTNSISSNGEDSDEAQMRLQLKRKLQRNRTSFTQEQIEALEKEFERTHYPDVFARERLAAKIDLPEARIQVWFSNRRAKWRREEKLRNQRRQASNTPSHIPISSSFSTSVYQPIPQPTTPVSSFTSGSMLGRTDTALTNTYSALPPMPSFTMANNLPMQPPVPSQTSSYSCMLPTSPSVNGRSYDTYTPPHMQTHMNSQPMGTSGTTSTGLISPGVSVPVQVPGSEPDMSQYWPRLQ
Androgen receptor (Homo sapiens), sequence (P10275 whole entry, looked up, the tested form may be a part): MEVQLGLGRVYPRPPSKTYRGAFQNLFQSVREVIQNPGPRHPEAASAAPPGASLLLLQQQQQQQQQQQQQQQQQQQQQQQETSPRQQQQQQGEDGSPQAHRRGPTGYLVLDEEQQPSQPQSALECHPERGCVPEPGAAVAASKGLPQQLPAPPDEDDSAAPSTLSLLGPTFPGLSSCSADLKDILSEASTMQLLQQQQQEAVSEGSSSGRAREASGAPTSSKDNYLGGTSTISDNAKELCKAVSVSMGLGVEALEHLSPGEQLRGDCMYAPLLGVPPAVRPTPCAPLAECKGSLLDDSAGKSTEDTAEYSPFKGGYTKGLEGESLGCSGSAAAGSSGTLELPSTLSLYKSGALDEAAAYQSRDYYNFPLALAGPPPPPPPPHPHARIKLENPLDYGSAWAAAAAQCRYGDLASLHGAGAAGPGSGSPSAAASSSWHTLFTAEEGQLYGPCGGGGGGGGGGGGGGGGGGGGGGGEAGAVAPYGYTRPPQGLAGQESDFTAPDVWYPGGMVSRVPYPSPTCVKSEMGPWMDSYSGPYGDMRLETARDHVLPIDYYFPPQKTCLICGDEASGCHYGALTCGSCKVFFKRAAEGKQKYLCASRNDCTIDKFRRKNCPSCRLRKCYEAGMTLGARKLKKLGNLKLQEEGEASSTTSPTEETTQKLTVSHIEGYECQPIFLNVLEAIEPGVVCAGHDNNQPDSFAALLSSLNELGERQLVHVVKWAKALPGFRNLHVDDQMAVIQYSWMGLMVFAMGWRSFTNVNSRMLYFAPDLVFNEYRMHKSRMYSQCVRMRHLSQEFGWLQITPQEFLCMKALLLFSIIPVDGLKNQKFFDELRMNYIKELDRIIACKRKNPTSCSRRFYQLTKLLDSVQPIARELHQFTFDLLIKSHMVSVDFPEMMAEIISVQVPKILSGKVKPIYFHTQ
X-box-binding protein 1 (Homo sapiens), sequence (P17861 whole entry, looked up): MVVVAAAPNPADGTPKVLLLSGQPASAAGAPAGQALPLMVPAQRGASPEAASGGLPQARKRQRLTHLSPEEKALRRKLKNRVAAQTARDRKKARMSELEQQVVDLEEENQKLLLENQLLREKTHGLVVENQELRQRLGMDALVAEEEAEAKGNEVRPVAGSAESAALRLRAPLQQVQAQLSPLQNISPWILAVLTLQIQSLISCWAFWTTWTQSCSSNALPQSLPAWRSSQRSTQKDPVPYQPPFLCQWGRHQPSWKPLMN
Nuclear receptor subfamily 1 group I member 3 (Homo sapiens), sequence (Q14994 whole entry, looked up, the tested form may be a part): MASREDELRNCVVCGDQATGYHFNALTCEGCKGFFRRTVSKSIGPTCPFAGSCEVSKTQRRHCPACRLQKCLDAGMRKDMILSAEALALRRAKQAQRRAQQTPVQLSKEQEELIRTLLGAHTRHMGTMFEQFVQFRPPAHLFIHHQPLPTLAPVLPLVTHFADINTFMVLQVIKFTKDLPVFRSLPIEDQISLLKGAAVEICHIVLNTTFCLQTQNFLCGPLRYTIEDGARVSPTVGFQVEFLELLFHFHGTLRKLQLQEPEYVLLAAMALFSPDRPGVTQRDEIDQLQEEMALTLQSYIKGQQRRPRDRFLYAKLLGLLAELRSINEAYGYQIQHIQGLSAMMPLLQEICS
Steroid hormone receptor ERR1 (Homo sapiens), sequence (P11474 whole entry, looked up, the tested form may be a part): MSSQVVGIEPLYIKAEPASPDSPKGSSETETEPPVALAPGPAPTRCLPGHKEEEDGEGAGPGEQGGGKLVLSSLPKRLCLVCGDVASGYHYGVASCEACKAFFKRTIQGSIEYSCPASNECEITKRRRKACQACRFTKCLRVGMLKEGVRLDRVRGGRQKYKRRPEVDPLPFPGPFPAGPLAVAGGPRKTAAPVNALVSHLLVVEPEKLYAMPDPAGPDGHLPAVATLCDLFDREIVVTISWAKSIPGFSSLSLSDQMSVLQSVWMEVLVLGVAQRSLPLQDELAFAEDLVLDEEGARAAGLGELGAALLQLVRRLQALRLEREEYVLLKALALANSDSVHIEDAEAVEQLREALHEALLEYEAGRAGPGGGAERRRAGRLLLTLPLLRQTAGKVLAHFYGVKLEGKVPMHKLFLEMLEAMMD

OCCOc1ccccc1
inactive: [1] | [2] | [3] | [4] | [5] | [6] | [7] | [8] | [9] | [10] | [11] | [12] | [13] | [14] | [15] | [16] | [17] | [18] | [19]

Oc1ccc(Cl)cc1Cc1ccccc1
inactive: [1] | [2] | [3] | [4] | [6] | [7] | [8] | [9] | [10] | [11] | [12] | [13] | [15] | [18] | [20] | [19]
active: [1] 13.6 µM | [2] 8.56 µM | [4] 9.13 µM [middle of 6 runs] | [6] 8.2 µM | [7] 13.4 µM | [8] 7.03 µM and 6.32 µM | [10] 17.5 µM | [11] 16.4 µM | [18] 7.32 µM and 11.2 µM and 15.9 µM

CC(C)(C)C(O)/C(=C\c1ccc(Cl)cc1Cl)n1cncn1 (configuration not stated)
active: [3] 5 µM
inactive: [1] | [2] | [4] | [5] | [6] | [7] | [8] | [9] | [10] | [11] | [12] | [13] | [14] | [15] | [16] | [18] | [19]

Cc1cc(C)nc(NC(=O)NS(=O)(=O)c2ccccc2C(=O)OC2COC2)n1
active: [8] 81.9 µM | [14] 50 µM
inactive: [1] | [2] | [3] | [4] | [5] | [6] | [7] | [9] | [10] | [11] | [12] | [13] | [15] | [16] | [18]

COc1cc(OC)nc(NC(=O)NS(=O)(=O)c2cc(NC=O)ccc2C(=O)N(C)C)n1
active: [3] 17.1 µM
inactive: [1] | [2] | [4] | [5] | [6] | [7] | [8] | [9] | [10] | [11] | [12] | [13] | [14] | [15] | [16] | [17] | [18] | [20] | [19]

N#Cc1c(Cl)c(Cl)c(Cl)c(C#N)c1Cl
active: [3] 0.121 µM | [14] 0.267 µM
inactive: [1] | [2] | [4] | [5] | [6] | [7] | [8] | [9] | [10] | [11] | [12] | [13] | [15] | [16] | [18] | [19]
